Tested on: T1, CTL2-GFP (C. trachomatis L2/434/Bu, GFP-expressing)
T1 construct: L2/434/Bu, GFP-expressing
Set-up: species or system HeLa; Intracellular C. trachomatis growth in HeLa cells, bulk GFP fluorescence relative to DMSO
Settings: bulk GFP, single well; 28.5 h, 10 µM; inhibitor
Procedure: MICs were calculated as described above.

First: CCOC(=O)CC(C)(O)P(=O)(OC)OC (stereo not drawn) [CBK261287]
Second: O=C(c1cccc(S(=O)(=O)F)c1)N1CCCCC1 [CBK074224]
The “% of control remaining” value of the first is lower: 100% for the first, 100.074% for the second.

With `S=P(Oc1ccccc1)(Oc1ccccc1)Oc1ccccc1` [CBK260987] the “% of control remaining” value was 100%.

— article PMC12040169 (PLOS Biology, 2025)
